In the library only some 8.7% were active in any assay of this set; here they are far more common.
Sfp inh – qHTS Assay for Inhibitors of Bacillus subtilis Sfp phosphopantetheinyl transferase (PPTase); 4'-phosphopantetheinyl transferase ffp (Bacillus subtilis), Q9F4F7; Biochemical Sfp PPTase activity, qHTS; Potency, µM, for the others: largest response in the series, negative = inhibition, usual class: inhibitors; actives 3.5% (n = 310,000); AID 1490, 2009;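 further: the enzyme is Sfp with the accession as filed and its product quenches rhodamine fluorescence; 0% = enzyme reaction without inhibitor and -100% = no enzyme wells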
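Step 1, compound plus 15 nM Sfp-PPTase, 15 min, room temperature. Step 2, add rhodamine-CoA (5 uM) and BHQ-2-YbbR (12.5 uM). Step 3, read 525/598 nm fluorescence at 0 and 30 min.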
HP1b binding inh – HTS for Inhibitors of HP1-beta Chromodomain Interactions with Methylated Histone Tails. AlphaScreen HP1-beta / biotin-H3K9me3 peptide binding. Potency, µM (top dose mostly 114 µM), for inactives: top-dose activity change, negative = inhibition, hits mostly inhibitors. actives 0.56% (n = 390,000); further: nearly all actives have a fitted effect of over 70% in size
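HP1-beta protein (50 nM final) preincubated 30 min at room temperature with biotinylated H3(1-18)K9me3 peptide (50 nM) in PBS pH 7.4, 0.01% Tween-20, then compound added for 30 min. AlphaScreen streptavidin donor/nickel chelate acceptor beads (10 ug/mL final), 30 min dark, luminescence read.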
JMJD2A Tudor inh – qHTS Assay for Inhibitors of JMJD2A-Tudor Domain. AlphaScreen JMJD2A-Tudor / H3K4me3 peptide binding. actives 4.4% (n = 390,000). Potency, µM (series often up to 114 µM), without a hit: at the top dose activity change, negative = inhibition, actives largely listed as inhibitors. AID 504339, 2011; further: on the % scale 0 is the no-effect control and ±100 the full control effect; nearly all actives have a fitted effect of over 50% in size
ALOX12 inh – Primary qHTS assay for inhibitors of human arachidonate 12S-lipoxygenase (ALOX12): Round 2; Polyunsaturated fatty acid lipoxygenase ALOX12 (Homo sapiens), P18054; purified 12hLO, xylenol orange hydroperoxide absorbance; Potency, µM (top dose mostly 108 µM), for the others: at the top dose activity change, negative = inhibition, usual class: inhibitors; actives 1.1% (n = 580,000); AID 1671190, 2021; further: on the % scale 0 is the no-effect control and ±100 the full control effect
Target sequence (P18054 whole entry, looked up): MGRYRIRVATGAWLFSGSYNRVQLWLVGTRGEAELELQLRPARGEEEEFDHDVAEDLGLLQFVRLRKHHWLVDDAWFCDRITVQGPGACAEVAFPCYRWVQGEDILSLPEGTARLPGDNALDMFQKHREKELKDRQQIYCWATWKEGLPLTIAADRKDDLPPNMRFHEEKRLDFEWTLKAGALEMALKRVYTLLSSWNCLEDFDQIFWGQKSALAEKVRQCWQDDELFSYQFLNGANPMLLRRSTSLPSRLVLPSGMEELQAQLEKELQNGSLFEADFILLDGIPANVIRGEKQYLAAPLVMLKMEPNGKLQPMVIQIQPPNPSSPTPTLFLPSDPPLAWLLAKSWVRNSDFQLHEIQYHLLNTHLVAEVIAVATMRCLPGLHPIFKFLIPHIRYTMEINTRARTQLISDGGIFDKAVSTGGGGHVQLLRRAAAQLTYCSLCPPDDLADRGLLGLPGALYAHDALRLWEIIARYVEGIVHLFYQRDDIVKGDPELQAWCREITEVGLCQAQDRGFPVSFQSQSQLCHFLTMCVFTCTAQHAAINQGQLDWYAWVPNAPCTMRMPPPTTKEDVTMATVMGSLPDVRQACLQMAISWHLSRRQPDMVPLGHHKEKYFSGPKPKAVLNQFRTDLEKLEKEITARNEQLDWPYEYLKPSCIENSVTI
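Hydroperoxide product was detected by ferrous iron/xylenol orange as the 573 to 405 nm absorbance ratio. Arachidonic acid at 40 uM (final) was turned over for 30 min at room temperature by 150 nM human 12hLO, pH 7.0 Hepes buffer, after 15 min compound preincubation.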
BAZ2B inh – qHTS Assay for Inhibitors of BAZ2B; actives 4.4% (n = 360,000); AlphaScreen BAZ2B-H3K14Ac peptide displacement; Potency, µM (doses to about 114 µM), inactives show top-dose activity change, negative = inhibition, hits mostly inhibitors; further: on the % scale 0 is the no-effect control and ±100 the full control effect; nearly all actives have a fitted effect of over 60% in size
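Protein-peptide AlphaScreen: BAZ2B 50 nM, b-H3K14Ac 50 nM, 1x PBS pH 7.4 + 0.01% Tween-20. Preincubation 30 min RT; cpd 30 min RT (top 110 uM); beads 20 min RT, light-protected.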
G9a block – qHTS Assay for Inhibitors of Histone Lysine Methyltransferase G9a | G9a H3K9 monomethylation, AlphaScreen, 2 h | Histone-lysine N-methyltransferase EHMT2 (Homo sapiens), Q96KQ7 | Potency, µM (highest dose often 102 µM), for inactives: at the top dose activity, negative = inhibition, actives largely listed as inhibitors | AID 504332, 2011 | actives 8.8% (n = 350,000); further: on the % scale 0 is the no-effect control and ±100 the full control effect; nearly all actives have a fitted effect of over 75% in size
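Compounds were preincubated with 20 nM G9a for 15 min, after which biotinylated H3K9 peptide (500 nM) and SAM (20 uM) started a 2 h room-temperature reaction. Monomethylated product was quantified by antibody-based AlphaScreen chemiluminescence.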
Numbers without * were called inactive; ? = inconclusive; · = no result given; ! = not confirmed by another sample; [ ] = another dose, or the depositor's remark. The call rests on the fitted dose curve; in most records, active means well fitted curve in the direction sought with a large enough effect; inconclusive means small, poorly fitted or top-dose-only effect, or another doubt; inactive means no such curve, though single readings can be large; an effect the other way counts as inactive or inconclusive. Potency means the concentration at half of the fitted maximal effect.

SMILES	Sfp inh	HP1b binding inh	JMJD2A Tudor inh	ALOX12 inh	BAZ2B inh	G9a block
Cn1nc(-c2ccc(Cl)cc2)c2cc(C(=O)NCCCN3CCOCC3)sc21	3%	10%	-19%	·	-16%	-45%
N#Cc1nc(COc2ccccc2Cl)oc1N1CCCC1	5%	?	?	39%	13µM*	7.9µM*
COCC(=O)NC[C@@H]1C=C(C)[C@H](CC(=O)O)C[C@H]1C(C)C	·	·	·	0%[176 µM]	·	·
Cc1nnc(SCc2c(C(=O)NCC(C)C)oc3ccccc23)s1	·	·	·	-9%	·	·
CCn1c(C2CCN(C(=O)CCc3ccccc3OC)CC2)nn(C)c1=O	·	·	·	31%	·	·
Cc1cccc(NCC(=O)NNC(=S)Nc2ccccc2)c1	26%	-15%	?	63%	-3%	32µM*
COc1cccc(/C(C#N)=C/c2c(-c3ccc(Cl)cc3)nc3c(C)cccn23)c1	6%	?	?	0%	?	10µM*
CCCOc1ccc(-c2cc(C(=O)O)c3cc(C)ccc3n2)cc1	·	·	·	-24%	·	·
Cc1csc(NC(=O)c2cnccn2)n1	-13%	-2%	7.9µM*	-2%	?	3.5µM*
CN[C@H](CC(=O)O)C(=O)O	100µM*	-20%	22µM*	?	·	22µM*!
CC(Cn1cccn1)C(=O)N1CCc2onc(-c3ccc(F)c(F)c3)c2C1 (centres undefined)	·	·	·	29%	·	·
O=S(=O)(c1ccccc1)c1nc(-c2cccc(Cl)c2)oc1N1CCOCC1	1%	0%	-35%	-27%	?	40µM*
Cc1ccc(C(=O)Nc2nc(-c3cc(Cl)sc3Cl)cs2)cc1	-10%	19%	?	-25%	7%	?
Cc1nn(CC(=O)N2CCN(c3ccccc3)CC2)c(C)c1[N+](=O)[O-]	1%	18%	-1%	-17%	-5%	?
Fc1ccc(OCCCCCn2ccnc2)cc1	-11%	18%	-18%	?	-26%	13%
O=C(Nc1cccc2nsnc12)c1cccs1	-3%	16%	-11%	-24%	-2%	8%[59 µM]
CCCCc1ccc(-c2nc(N)n[nH]2)cc1	11%	24%	-13%	-2%	-3%	0%
COc1cc(NC(=S)NC2CC(C)(C)NC(C)(C)C2)c(OC)cc1Cl	8%	38%	-18%	-16%	-30%	50µM*
COc1cccc(OC)c1C(=O)C1CC(=O)Nc2c1c(C)nn2-c1ccc(F)cc1 (centres undefined)	·	·	·	-5%	·	·
COc1ccc(C(=O)N2CCC3(CC2)OC(=O)N(Cc2cccnc2)C3(C)c2ccccc2)cn1 (centres undefined)	·	·	·	84%	·	·
O=C(CCn1ccn2nc3c(c2c1=O)CCCC3)Nc1cccc(C(F)(F)F)c1	·	·	·	17%	·	·
Cn1nccc1C(=O)N1CCN(c2cccc(C(F)(F)F)c2)CC1	17%	38%	-16%	-22%	-28%	71µM*
COc1ccc(O[C@H]2C=C[C@@H](c3ccccc3)O[C@H]2COC(=O)CC/C(C)=N\OC[C@@H](O)[C@H]2O[C@H]3OC(C)(C)O[C@H]3[C@@H]2O)cc1	16%	·	·	·	·	·
COc1ccccc1CN1CCC2(CC1)CCN(C(C)=O)CC2	17%	·	·	-5%[57.4 µM]	·	10%[12.7 µM]
CCOC(=O)c1c(N2C(=O)C=CC2=O)sc(C)c1C	2.5µM*	?	20µM*	·	?	?
SMILES	Sfp inh	HP1b binding inh	JMJD2A Tudor inh	ALOX12 inh	BAZ2B inh	G9a block
O=C(CCc1ccccc1)Nc1nc2c(F)cc(F)cc2s1	35µM*	3%	-12%	0%	2%	-4%
Cn1c(SCCCC(=O)c2ccc(F)cc2)nnc1-c1ccncc1	-3%	24%	-16%	3%	15%	7%[2.33 µM]
CC(=O)NC[C@H]1CCN(S(=O)(=O)c2ccc3c(c2)CCC3)C[C@H]1N(C)C	·	·	·	1%	·	·
COCCNC(=O)c1cc2cc(S(=O)(=O)N(C)C)ccc2n1C	·	·	·	-19%	·	·
Cc1cc(C(=O)COc2nncc3ccccc23)c(C)n1C	12%	-2%	-10%	0%	-8%	79µM*
Clc1cccc(CSc2nnc(-c3ccccn3)n2Cc2ccco2)c1	-20%	19%	-26%	-51%	?	?
Fc1ccc(CSc2ccc(-c3ccco3)nn2)cc1	50µM*	20%	-11%	-28%	-9%	1%[59 µM]
COc1cc(-c2nc3ccc(N4CCN(C)CC4)cc3[nH]2)cc(OC)c1OC	-9%	5%	-5%	-11%	-35%	40µM*
O=C(N/N=C/c1ccc(N2CCOCC2)o1)c1cccc([N+](=O)[O-])c1	1.1µM*	-2%	?	-13%	-28%	10µM*
O=C(COC(=O)c1ccc([N+](=O)[O-])cc1Cl)c1ccc2c(c1)OCCO2	·	·	·	-10%	·	·
COC(=O)C1=C(C)N(Cc2ccc(Cl)cc2)C(=S)NC1c1ccc(Br)cc1 (centres undefined)	·	·	·	32µM*	·	·
CCS(=O)(=O)N1CCc2cc(C(=O)CSc3ccc(F)c(F)c3)ccc21	·	·	·	-16%	·	·
CCN(CCCNC(=O)C1CCC(=O)N1Cc1ccccc1Cl)c1cccc(C)c1 (centres undefined)	0%	1%	-30%	-2%	?	45µM*
O=C(NC1CC(=O)N(c2ccc3c(c2)OCCO3)C1)c1ccc(S(=O)(=O)N2CCOCC2)cc1 (centres undefined)	·	·	·	-9%	·	·
O=C(Nc1cccc(Cl)c1Cl)C12CC3CC(CC(C3)C1)C2	·	·	·	2%	·	·
C[C@@H](NC(=O)c1cccnc1)c1onc(-c2ccc(F)cc2)c1C(=O)O	·	·	·	18µM*	·	·
CCCCCc1ccc(OCCOCCn2c[n+](C)c3ccccc32)c(CCCCC)c1	50µM*	7%	?	·	-11%	-10%
CC(C)(C)N1CSC(=S)N(Cc2ccccc2)C1	-8%	19%	-2%	-13%	-12%	?

Source: PubChem BioAssay (National Center for Advancing Translational Sciences (NCATS))
